# Experimental data from PubChem BioAssay AID2283193 (EPA ToxCast).
# Inconclusive results are not listed. The source made the active and inactive calls. The calls were made as follows: active = hit-call score of the fitted dose curve at least 0.9, where 1 is the maximum; inconclusive = response in the unintended direction; inactive = score below 0.9.
# Target: human Protein Kinase C, zeta (PKCz), PRKCZ (gene 5590) (UniProt Q05513)
# Assay: NVS_ENZ_hPKCz: NovaScreen (NVS) Enzymatic Assay for human Protein Kinase C, zeta (PKCz)
# Description: NVS_ENZ_hPKCz is a biochemical, single-readout assay that uses extracted gene-proteins in a cell-free assay. Measurements were taken 1 hour after chemical dosing in a 384-well plate.NVS_ENZ_hPKCz is one of one assay component(s) measured or calculated from the NVS_ENZ_hPKCz assay. It is designed to make measurements of enzyme activity, a form of enzyme reporter, as detected with fluorescence intensity signals by Fluorescence and electrophoretic mobility shift technology.Data from the assay component NVS_ENZ_hPKCz was analyzed into 1 assay endpoint. This assay endpoint, NVS_ENZ_hPKCz, was analyzed in the positive analysis fitting direction relative to DMSO as the negative control and baseline of activity. Using a type of enzyme reporter, loss-of-signal activity can be used to understand changes in the enzymatic activity as they relate to the gene PRKCZ. Furthermore, this assay endpoint can be referred to as a primary readout, because this assay has produced multiple assay endpoints where this one serves a enzymatic activity function. To generalize the intended target to other relatable targets, this assay endpoint is annotated to the kinase intended target family, where the subfamily is serine/threonine kinase. […]
# Chain of human Protein Kinase C, zeta (PKCz), PRKCZ (gene 5590) (Q05513 whole entry, looked up): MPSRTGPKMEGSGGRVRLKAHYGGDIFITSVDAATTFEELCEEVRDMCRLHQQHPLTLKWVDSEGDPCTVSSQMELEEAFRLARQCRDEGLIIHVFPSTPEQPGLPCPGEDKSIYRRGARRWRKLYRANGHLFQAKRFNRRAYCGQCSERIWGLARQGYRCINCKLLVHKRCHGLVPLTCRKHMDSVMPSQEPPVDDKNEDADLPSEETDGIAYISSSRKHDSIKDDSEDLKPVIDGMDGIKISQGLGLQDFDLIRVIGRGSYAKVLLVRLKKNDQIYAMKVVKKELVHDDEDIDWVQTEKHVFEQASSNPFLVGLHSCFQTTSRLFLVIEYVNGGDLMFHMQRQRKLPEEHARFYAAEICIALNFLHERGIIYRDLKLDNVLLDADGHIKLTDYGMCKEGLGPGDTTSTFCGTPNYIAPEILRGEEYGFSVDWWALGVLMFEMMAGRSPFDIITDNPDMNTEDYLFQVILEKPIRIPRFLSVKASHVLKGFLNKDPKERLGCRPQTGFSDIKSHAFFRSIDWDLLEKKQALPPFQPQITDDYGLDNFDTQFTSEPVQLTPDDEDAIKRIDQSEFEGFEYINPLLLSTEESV
structure (smiles),measurement,value
CCCCC(CC)COC(=O)c1ccccc1C(=O)O (stereo unspecified),outcome,inactive
